Assay results from PubChem BioAssay (NCATS).
Where “and” joins values, the source holds several entries; their conditions need not be identical. Identical values can stand only once. Inconclusive results are not listed. Entries that show only a call come without a potency. A number with no mark means an inactive call. Calls of active or inactive are those of the source. Calls follow the shape of the dose curve; as a rule, active = well fitted cell-killing curve with a large enough effect; inconclusive = small, poorly fitted or top-dose-only effect, or effect the other way; inactive = no such curve, though single readings can be large or run the other way.

Experiment: Viability qHTS for spleen associated tyrosine kinase inhibitor (SYKi) naive MV4-11 cells (AID 1963823); also: nearly all actives have a fitted effect of over 40% in size
Conditions: MV4-11 AML viability, CellTiter-Glo luminescence, 72 h; series mostly up to 45 µM
Excerpt: Department of Medicine, Hematology/Oncology
University Hospital Frankfurt, Germany.
Trials have shown promising clinical activity of the selective SYK inhibitor entospletinib in patients with high expressing HOXA9/MEIS1 acute leukemias. As the development of resistance mechanisms is a common problem in the use of targeted drugs, we performed a chemical library screen to identify drug sensitivities in SYK inhibitor resistant AML cells. […] Glucocorticoids are potent immunosuppressants which work in part by inhibiting the transcription of cytokine genes.
Described herein is a viability screen to look for activity in the SYK inhibitor naive cell line against four NCATS compound libraries (MIPE 5.0, NPC, NPACT, and Kinase) totaling 11372 compounds. Active hits were reacquired for confirmation and further secondary assay testing.
SEQUENCE No. (e.g., 1, 2, 3, etc.); […] (e.g., Cells, Incubation, Reagent, etc.); VALUE; DESCRIPTION.
1; Media; 2uL; white, solid-bottom Corning assay plate.
2; Compounds; 23nL; Echo acoustic dispenser.
3; Cell; 5uL; 500 cells per well.
4: Incubation; 72hr; 37 C, 5% CO2, 95% humidity.
5; Reagent; 3uL; CellTiter-Glo reagent (Promega).
6; Incubation; 10min; room temperature.
7; Detection; Luminescence; ViewLux plate reader (PerkinElmer).
NOTES (numbers refer to Sequence numbers above
1. Quantitative high-throughput screening (qHTS) of small molecule compounds was conducted on naive SYKi MV4-11 cell line.
2. Twenty-three nanoliter of small molecule compounds were added to each assay plates using the Echo acoustic dispenser (Beckman Coulter).
3. Cells were seeded into the assay plates at a final density of 500 cells in 5uL of media per well using the Multi-drop Combi dispenser.
4. Plates were covered with stainless steel gasketed lids and incubated for 72 hours at standard cell culture conditions.
5. Viability was assessed by adding 3uL of CellTiter-Glo detection reagent (Promega).
6. Plates were covered with gasket lids and incubated for 10 minutes at room temperature.
7. Luminescence was measured on a ViewLux plate reader (PerkinElmer).
Potency is read from the fitted curve at half-maximal effect.

For `C[C@]12CCC[C@](C)(C(=O)O)C1CCC13C=C(CO)C(CCC12)C3` (stereo not given in full), which Potency is on record?
The Potency was “inactive”.

With `C=CC(C)(O)CC/C=C(\C)COC1O[C@H](CO)[C@@H](O)[C@H](O)[C@H]1O` (stereo not given in full) as the molecule, how does the Potency read?
Its Potency is “inactive”.

For `COc1cccc(C(=O)N2CCN(C(=O)COc3cccc(C)c3)CC2)c1OC`, which Potency is on record?
Its Potency is “inactive”.

With `Nc1ncnc2c1c(-c1cnc3[nH]ccc3c1)nn2C1CCCC1` as the molecule, how does the Potency read?
The Potency was 920 nM (active) and 590 nM (active).

For `CCN(CC)CCOC(=O)c1ccc(N)cc1`, which Potency is on record?
Its Potency is “inactive”.

For `COc1cc(C(=S)N2CCOCC2)cc(OC)c1OC`, which Potency is on record?
Its Potency is “inactive”.

Which Potency does the source give for `Cc1cc2c(OCC(CNC(C)(C)C)OC(=O)c3ccccc3)cccc2[nH]1` (stereo not given) here?
The Potency was “inactive”.

Which Potency does the source give for `C#CC[C@H](c1nc2cc(Cl)ccc2c(=O)n1Nc1ccccc1)N(CCCN)C(=O)c1cccc(Cl)c1F` here?
Its Potency is 0.164 µM (active).

Which Potency does the source give for `CN1[C@@H]2CC[C@H]1CC(OC(=O)C(CO)c1ccccc1)C2` (stereo not given in full) here?
Its Potency is “inactive”.

For `C=C(C=O)[C@]1(O)C[C@@]2(C)C(=CC1=O)C=C[C@H](OC(=O)/C=C/C=C/[C@H](C)CC)[C@@H]2C`, which Potency is on record?
The Potency was 1.12 µM (active).

For `Clc1cccc(-c2nnnn2Cc2cccnc2)c1Cl`, which Potency is on record?
Its Potency is “inactive”.

For `O=S(=O)(O)c1ccc(O)cc1`, which Potency is on record?
Its Potency is “inactive”.

With `COc1ccc(NC(=O)N2CCc3c2ccc2ccccc32)cc1N1CCN(C)CC1` as the molecule, how does the Potency read?
The Potency was 9.2 µM (active).

Which Potency does the source give for `CC1CCC2(C)C(CC(O)C(O)C23CO3)C1(C)CCC1=CC(O)OC1=O` (stereo not given) here?
The Potency was “inactive”.

For `CC(=O)/C=C/C1(O)C(C)CC(O[C@@H]2O[C@H](CO)[C@@H](O)[C@H](O)[C@H]2O)CC1(C)C` (stereo not given in full), which Potency is on record?
Its Potency is “inactive”.

With `CC1CCC2(C(=O)OC3OC(CO)C(O)C(O)C3O)CCC3(C)C(=CCC4C5(C)CCC(O)C(C)(CO)C5CCC43C)C2C1(C)O` (stereo not given) as the molecule, how does the Potency read?
Its Potency is “inactive”.

Which Potency does the source give for `CC(=O)N[C@@H](CCC(=O)O)C(=O)O` here?
The Potency was “inactive”.

With `O=C(Nc1nc2ccccc2n1CCc1ccccc1)c1ccccc1` as the molecule, how does the Potency read?
The Potency was “inactive”.

Which Potency does the source give for `COc1cc(C)[nH]c(=O)c1CN1CCc2c(Cl)cc([C@H](OC)C3COC3)c(Cl)c2C1=O` here?
Its Potency is “inactive”.

For `COC(=O)[C@@]1(O)C=CC[C@@H]2[C@@]3(C)C[C@@H](c4ccoc4)OC(=O)[C@H]3CC[C@]21C`, which Potency is on record?
Its Potency is “inactive”.

For `COc1cc(N2CCC(N3CCN(C)CC3)CC2)ccc1Nc1ncc(Cl)c(Nc2ccccc2S(=O)(=O)C(C)C)n1`, which Potency is on record?
Its Potency is 92 nM (active) and 148 nM (active).

For `Cc1ccc(-c2ccc3ncc4c(c3n2)n(C2CCN(C(=O)[C@H](C)O)CC2)c(=O)n4C)cn1`, which Potency is on record?
The Potency was 0.0651 µM (active).

Which Potency does the source give for `O=C1Cc2cc(CCN3CCN(c4nsc5ccccc45)CC3)c(Cl)cc2N1` here?
The Potency was 11.9 µM (active) and 9.2 µM (active).

With `NC(=O)N1c2ccccc2C=Cc2ccccc21` as the molecule, how does the Potency read?
Its Potency is “inactive”.

With `C=C(C)C(=O)OC1CC2(C)OC(=CC2=O)C(=C)CC2OC(=O)C(COC)C12` (stereo not given) as the molecule, how does the Potency read?
Its Potency is 1.61 µM (active).

Which Potency does the source give for `CC(C)[C@@H](C)/C=C/[C@@H](C)[C@H]1CC[C@H]2C3=CC=C4C[C@@H](O)CC[C@]4(C)C3=CC[C@]12C` here?
The Potency was 16.4 µM (active).

For `CCOC(=O)C(C)Oc1cccc2c(=O)n(CC(=O)Nc3ccc4c(c3)OCCO4)ccc12` (stereo not given), which Potency is on record?
Its Potency is 1.48 µM (active).

Which Potency does the source give for `CCC1CCCCN1C(=O)n1ncc(C(O)(c2ccccc2)c2ccccc2)n1` (stereo not given) here?
The Potency was 11.8 µM (active).

For `C[C@@H]1O[C@@H](O[C@H]2[C@H](O[C@H]3[C@H](O[C@H]4CC[C@@]5(C)C(CC[C@]6(C)C5CC=C5[C@@H]7CC(C)(C)CC(=O)[C@]7(C)CC[C@]56C)[C@@]4(C)CO)O[C@H](C(=O)O)[C@@H](O)[C@@H]3O)O[C@H](CO)[C@H](O)[C@@H]2O)[C@H](O)[C@H](O)[C@H]1O` (stereo not given in full), which viability (% of control) is on record?
The viability (% of control) was 81.7% [at 9.25 µM].

With `COc1ccc2c3c1O[C@H]1C[C@@H](O)C=C[C@@]31CCN(C)C2` as the molecule, how does the Potency read?
Its Potency is “inactive”.

With `C[C@@H]1CC[C@@]2(OC1)O[C@H]1C[C@H]3[C@@H]4CC[C@H]5C[C@@H](O)CC[C@]5(C)[C@H]4CC(=O)[C@]3(C)[C@H]1[C@@H]2C` as the molecule, how does the viability (% of control) read?
Its viability (% of control) is 83.6% [at 4.97 µM].

Which Potency does the source give for `COC(=O)C[C@H]1[C@]2(C)C3=C(C)[C@H](c4ccoc4)C[C@H]3O[C@@H]2[C@H](O)C2[C@](C)(C(=O)OC)C=CC(=O)[C@@]21C` (stereo not given in full) here?
Its Potency is “inactive”.

Which Potency does the source give for `O=C(O)c1ccccn1` here?
The Potency was “inactive”.

For `C[C@@H]1COC(Nc2ccc3ncnc(Nc4ccc(OCc5nccs5)c(Cl)c4)c3c2)=N1`, which Potency is on record?
The Potency was 4.11 µM (active).

For `O=C(OC[C@H]1O[C@H](O[C@]2(CO)O[C@H](CO)[C@@H](O)[C@@H]2O)[C@H](O)[C@@H](O)[C@@H]1O)c1ccccc1`, which Potency is on record?
Its Potency is “inactive”.

For `Cn1cc(-c2[nH]c3cc(NC(=O)[C@H](N)C4CCCCC4)cc4c3c2C=NNC4=O)cn1`, which Potency is on record?
Its Potency is 0.0661 µM (active).

Which Potency does the source give for `Oc1ccc(-c2ccc(-c3cc(Nc4cccc(CNC5CC5)c4)n[nH]3)cc2)c(O)c1` here?
Its Potency is 0.833 µM (active).

Which Potency does the source give for `Nc1nc2ncc(CNc3ccc(C(=O)N[C@@H](CCC(=O)O)C(=O)O)cc3)nc2c(=O)[nH]1` here?
Its Potency is “inactive”.

Which Potency does the source give for `CC(=O)c1c(O)cc2cccc3c2c1CC(C)(O)O3` (stereo not given) here?
Its Potency is “inactive”.

With `CCOC(=O)C1=CCCCC1S(=O)(=O)Nc1ccc(F)cc1Cl` (stereo not given) as the molecule, how does the Potency read?
The Potency was 20.9 µM (active).
